Source: PubChem BioAssay (National Center for Advancing Translational Sciences (NCATS))
Compounds with a hit are over-represented: about 1.8% of the library has one in this group of screens.
PI4K2A inh = blocks human PI4K2A kinase activity; Q9BTU6; purified PI4K2A, ADP-Glo luminescence, 1 h; active compounds read low; activity change, negative = inhibition, % at 76.9 µM; 420,000 compounds, 0.13% hits; AID 1346378; in the data active means activity change below about -50%; inconclusive means mostly about -30% to -49%;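 further: -100% = wells without enzyme as full effect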
Target sequence (Q9BTU6 whole entry, looked up): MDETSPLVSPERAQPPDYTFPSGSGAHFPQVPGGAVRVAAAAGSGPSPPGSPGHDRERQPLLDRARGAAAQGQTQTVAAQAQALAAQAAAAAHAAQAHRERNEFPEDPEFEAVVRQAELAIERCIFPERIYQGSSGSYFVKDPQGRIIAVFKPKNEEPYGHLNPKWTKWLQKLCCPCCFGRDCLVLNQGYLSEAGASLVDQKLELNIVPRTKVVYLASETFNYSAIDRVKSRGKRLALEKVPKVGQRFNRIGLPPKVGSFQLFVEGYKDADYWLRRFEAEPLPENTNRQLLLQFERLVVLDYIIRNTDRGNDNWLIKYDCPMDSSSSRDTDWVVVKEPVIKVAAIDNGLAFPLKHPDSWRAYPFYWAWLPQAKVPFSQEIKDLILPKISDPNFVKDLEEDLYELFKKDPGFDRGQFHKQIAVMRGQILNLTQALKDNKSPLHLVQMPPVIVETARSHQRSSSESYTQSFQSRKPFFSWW
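Compounds are screened against recombinant PI4K2A using PI as substrate and ATP, the latter dispensed at 300 microM. Reactions run one hour at ambient temperature before ADP-Glo detection; full inhibition defined by wells lacking enzyme.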
PI5P4Ka inh = PI5P4K alpha (human) kinase inhibition. P48426. PI5P4Kalpha enzyme, ADP-Glo luminescence, 60 min; active compounds read low. max response, %. 330,000 compounds, 1.2% hits; active means max response of -50% or lower; inconclusive means between -30% and -50%; inactive means -30% or higher; further: value at the top dose of about 77 µM
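Controls without substrate or without enzyme flank wells where PI5P4Kalpha converts substrate using 5 microM ATP (final). Incubation lasts 60 minutes at room temperature; ADP formed is read by ADP-Glo luminescence.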
CtBP-E1A inh = blocks the CtBP interaction with E1A. activity change, % (no concentration beside the values). 340,000 compounds, 0.49% hits. AlphaScreen GST-E1A/His-CtBP binding, 1536-well; active compounds read low
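GST-E1A and His-tagged CtBP (125 nM each as 5X stock) were preincubated with pin-transferred compound for 2 h at 37 °C in the dark, then glutathione donor and nickel acceptor beads were added for 1 h before AlphaScreen reading.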
Akt phos inh = blocks phosphorylation of Akt; Neuro2A IGF-stimulated pAkt S473 HTRF, 20 min; active compounds read low; activity change, % for hits at 50 µM; 360,000 compounds, 0.32% hits; in the data active means activity change below about -80%; inconclusive means mostly about -51% to -80%
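Neuro2A cells in DMEM with 0.5% FBS, overnight at 37 deg C, given compound at single 50 µM final, then IGF (6 nM final) for 20 min at 37 deg C. Lysed; phospho-Akt Ser473 by HTRF after 24 h, 665/615 ratio.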
Six1-Eya2 inh = Six1/Eya2 interaction inhibition. AlphaScreen GST-Six1/His-Eya2 binding, biochemical; active compounds read low. activity change, % (test concentration not listed). 360,000 compounds, 0.56% hits
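GST-Six1 + His-Eya2 (5X stock: 250/500 nM); Tris pH 8.0, 300 mM NaCl, 0.05% BSA, 0.02% Tween 20; GSH donor/Ni acceptor beads; 1 h 37 °C dark; AlphaScreen readout.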
The depositor's hits bear a star; i = inactive; ? = inconclusive; nt = not tested or not shown. Unless noted, no stated cut-off is given here; in the data, active means activity change below about -65%; inconclusive means mostly about -30% to -63%; inactive means weaker than that. Unless noted, on the % scale 0 is the no-effect control and ±100 the full control effect.

SMILES | PI4K2A inh | PI5P4Ka inh | CtBP-E1A inh | Akt phos inh | Six1-Eya2 inh
O=C(O)c1ccc(Nc2nc(-c3cc4ccccc4oc3=O)cs2)cc1O | 7.0 | -79.3* | -3.3 | i | -15.1
CC(=O)N1CCN(c2ccc(NCc3ccccc3)cc2)CC1 | -9.5 | nt | -2.9 | i | -13.1
COc1ccc(OC)c(S(=O)(=O)NC(C)(C)C)c1 | 3.2 | nt | 0.0 | i | 0.5
O=C(Oc1ccnc2cc(Cl)ccc12)N1CCCCCC1 | -1.1 | 9.5 | 37.2 | -95.9%* | 2.9
C#CCOCCOCCOCCNc1nc(N2CCN(C(=O)CCCCCCCCCCNC(=O)[C@H](CCCCN)n3cc(C[C@@H](C)CC)nn3)CC2)nc(N2CCN(C(=O)CCCCCCCCCCNC(=O)[C@H](CCCCN)n3cc(C[C@@H](C)CC)nn3)CC2)n1 | -3.4 | -51.7* | -12.3 | i | -2.8
COc1cccc(C(=O)NC(=S)Nc2ccc(Cl)cc2C(=O)O)c1 | 13.2 | -63.1* | 0.2 | i | 2.2
C#CCOCCOCCOCCNc1nc(N2CCN(C(=O)CCCCCCCCCCNC(=O)[C@H](CCCCN)n3cc(CCO)nn3)CC2)nc(N2CCN(C(=O)CCCCCCCCCCNC(=O)[C@H](CCCN=C(N)N)n3cc(C[C@@H](C)CC)nn3)CC2)n1 | -2.4 | -65.7* | -11.3 | i | -9.7
O=C(CSc1nnc(SCc2cccc3ccccc23)s1)Nc1ccc(Oc2ccccc2)cc1 | -2.6 | nt | nt | nt | nt
Cc1ccccc1-c1nc(CN2CCC(C(=O)NCC3CCCO3)CC2)c(C)o1 (stereo unspecified) | 1.7 | 0.1 | 2.9 | -118.8%* | 0.4
O=[N+]([O-])c1cc(O)c2ncccc2c1 | -27.7 | -3.1 | -93.8* | i | -82.7*
COc1ccc(-c2nnc(NC(=O)CS(=O)(=O)c3ccc(F)cc3)o2)cc1 | -0.8 | -19.5 | ? | i | ?
O=C(CN1C(=O)NC2(CCCCCCC2)C1=O)NCc1ccccc1Cl | -1.5 | 8.3 | nt | i | 29.8
COc1cc2cc(-c3ccc(O)cc3O)nc(C)c2cc1OC | -4.4 | -5.2 | -86.0* | i | ?
CCn1c(SCc2ccc(C(=O)OC)o2)nnc1-c1c[nH]c2ccccc12 | -7.0 | -6.4 | 0.9 | i | -0.5
O=C(NNC(=O)c1ccccc1F)c1ccc(-c2ccc(Cl)cc2)o1 | -5.1 | 1.7 | -3.3 | i | 10.1
Cn1cccc1CC(=O)N/N=C/C=C/c1ccco1 | ? | -55.3* | 0.4 | i | ?
Cc1c(CCC(=O)NCCCCCC(=O)O)c(=O)oc2cc3occ(-c4ccccc4)c3cc12 | 1.1 | -7.8 | nt | i | -68.1*
COC(=O)c1ccc(NC(=O)c2cccc(OC)c2)cc1 | -50.5* | -5.9 | 1.7 | i | -1.9
CCN(CC)c1ccc(/C=C2\C(=O)c3ccc(C(=O)O)cc3C2=O)cc1 | -16.4 | -70.1* | 18.6 | i | -15.1
CCOc1ccc(NC(=O)COc2ccc(N3CC(C(N)=O)CC3=O)cc2)cc1 (stereo unspecified) | -1.0 | -19.4 | 1.5 | i | -5.4
COC(=O)C1=C(O)/C(=C\c2ccc(CNS(=O)(=O)c3ccc(Cl)cc3)o2)N=C1C | -8.6 | -20.7 | -0.3 | i | 0.4
O=C(c1ccc(CS(=O)Cc2ccc(Cl)cc2)o1)N1CCN(c2ccccn2)CC1 (stereo unspecified) | 1.7 | -5.3 | 0.2 | i | -0.8
Fc1ccc(NC(=S)N2CCc3ccccc32)cc1 | 0.3 | 0.0 | nt | i | 3.0
O=C(NNC(=S)Nc1ccc(C(=O)O)c(O)c1)c1ccncc1 | -0.1 | -85.5* | 0.2 | i | 3.7
Cc1cccc(C)c1OCc1nnc(SCC(=O)Nc2nccs2)o1 | -4.0 | 0.1 | -91.5* | i | -85.4*
SMILES | PI4K2A inh | PI5P4Ka inh | CtBP-E1A inh | Akt phos inh | Six1-Eya2 inh
Nc1nc(SCCN2C(=O)c3ccccc3C2=O)n[nH]1 | 4.9 | -1.3 | 7.6 | i | 1.3
C/C=C/Cn1c(SCc2ccc(C)cc2)nc2c1c(=O)[nH]c(=O)n2C | 8.2 | -6.9 | 14.8 | i | -27.1
CCCCn1nnnc1SCC(=O)NCc1ccccc1 | 4.1 | -1.4 | 4.5 | -114.7%* | 3.2
COc1cccc(N2CC(C(=O)Nc3nnc(SCC(=O)NCc4ccco4)s3)CC2=O)c1 (stereo unspecified) | -20.4 | -61.5* | -18.0 | i | -15.9
O=C(O)c1ncn(Cc2ccccc2)c1C(=O)O | -8.3 | nt | ? | nt | -69.1*
Cc1ccc(C(=O)NCCn2cc(SCC(=O)Nc3cc(C)on3)c3ccccc32)cc1 | 2.7 | 1.6 | -7.2 | i | -1.9
O=C(NCC(=O)N1CCCC1)NN=Cc1ccccc1O | -2.0 | -1.5 | -77.1* | i | ?
COc1ccccc1C(=O)NNC(=O)c1ccc(NS(=O)(=O)c2cccs2)cc1 | -1.8 | 1.3 | -2.5 | i | -0.8
O=S(=O)(/C=C/c1ccccc1)NC1CCCCCC1 | -1.5 | -4.0 | nt | i | 4.5
CC(C)(C)c1[nH]nc2c1C(c1ccoc1)C(C#N)=C(N)O2 (stereo unspecified) | -7.2 | -27.2 | -1.6 | i | -9.6
CCOC(=O)/C(C#N)=N/Nc1c(C)n(C)n(-c2ccccc2)c1=O | -0.7 | -26.4 | -7.0 | i | -13.4
Cc1nc(SCC(=O)Nc2ccccc2)c2oc3ccccc3c2n1 | -0.1 | 7.6 | 13.9 | -115.5%* | 1.0
COc1cc(OC)c2c(c1C(CCN1CCOCC1)c1ccc(N(C)C)cc1)OC(=O)CC2c1ccc(N(C)C)cc1 (stereo unspecified) | 0.5 | -1.9 | ? | i | -79.8*
Cc1nc(SCC(=O)Nc2ccc(F)cc2)c2oc3ccccc3c2n1 | 0.0 | 6.9 | 4.8 | -90.0%* | -0.3
C#CCOCCOCCOCCNc1nc(N2CCN(C(=O)Cn3cc(CC(C)O)nn3)CC2)nc(N2CCN(C(=O)[C@H](C)n3cc(CCCN=C(N)N)nn3)CC2)n1 (stereo partly specified) | -8.7 | -79.9* | 7.9 | i | 4.5
COc1ccc(NC(=S)N2CCC(N(C)CC3CCCO3)CC2)cc1 (stereo unspecified) | 4.4 | -6.1 | 1.7 | i | 7.1
Nc1c(-c2ccc(Cl)cc2)cnn1-c1cccc(C(F)(F)F)c1 | -3.6 | -2.4 | 1.0 | -113.2%* | 8.5
Oc1cc(CNC2CCCCC2)c(O)cc1CNC1CCCCC1 | -6.0 | -52.8* | -11.6 | i | -7.4
COc1ccc(/C=C2\SC(=S)N(CCC(=O)Nc3ccccc3C(=O)O)C2=O)cc1 | 0.0 | -8.0 | -26.8 | i | -17.8
CCOc1cc(CNc2ccc(O)cc2)cc(Br)c1OCc1ccccc1F | ? | 4.1 | ? | i | -1.4
CCOC(=O)CSC1=C(C#N)C(=O)NC(c2ccc(OC)c(OC)c2)S1 (stereo unspecified) | -24.0 | -72.2* | -7.4 | i | 0.1
O=C(NNc1nc2ccccc2s1)C1CC1 | 8.4 | nt | 5.2 | nt | 7.0
CC(C)n1c(=O)[nH]c2ccccc21 | 3.9 | nt | 2.0 | i | 3.7
O=C1S/C(=C\c2ccc(O)c([N+](=O)[O-])c2)C(=O)N1Cc1cccc([N+](=O)[O-])c1 | 1.8 | -77.6* | nt | i | -3.4
CCC(C(=O)O)N1C(=O)/C(=C/c2cccn2C)SC1=S (stereo unspecified) | 0.3 | 0.9 | -10.4 | i | 1.6
